Here are results for 4 compounds from PubChem BioAssay.

Activity calls are given as the source filed them.

Assay [1] is described as follows: E. coli DRC41 culture turbidity changes, primary screen, E. coli filamentation inducer project, strain DRC41, OD650, 48 h (AID 1152).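 Also: E. coli MC1000 strain DRC41 lacking acrAB efflux pump and sulA.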 The settings on record: E. coli DRC41 (acrAB sulA), higher = more signal, called active from +8 up or from −8 down.
The nature of assay [2]: small-molecule binders of probe aLefty1, primary screen, biochemical, small-molecule microarray, 635/667 nm fluorescence (AID 1153).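 Also: score merges spot fluorescence with signal-to-noise ratio from the scanned slide images.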 The settings on record: higher = more signal.
Assay [3] is described as follows: PSAC antagonists in infected red cells, primary screen, cell-based, P. falciparum Indochina, OD700, 1 h (AID 1154). The settings on record: P. falciparum Indochina infected RBC osmotic lysis, higher = more signal, called active from +8 up or from −8 down.
A short description of assay [4]: PSAC antagonists in infected red cells, primary screen, cell-based, P. falciparum Indochina, OD700, 2 h (AID 1155).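 Also: lysis reports solute entry through the parasite surface anion channel PSAC; channel blockers reduce lysis of infected cells.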 The settings on record: P. falciparum Indochina infected erythrocytes, osmotic lysis OD700; higher = more signal, called active from +8 up or from −8 down.
Assay [5] in a line: osmotic lysis modulators in infected erythrocytes, primary screen, PSAC antagonist project, cell-based, P. falciparum Indochina, OD700, 3 h (AID 1156). The conditions noted are these: higher = more signal, called active from +8 up or from −8 down.
Assay [6] is described as follows: PSAC antagonists in infected red cells, primary screen, cell-based, P. falciparum Indochina, OD700, 18 h (AID 1157). The conditions noted are these: P. falciparum Indochina infected erythrocytes, osmotic lysis OD700, 18 h; higher = more signal, called active from +8 up or from −8 down.
Assay [7] is described as follows: modulators of S6 phosphorylation in cells, primary screen, cell-based, A549, cytoblot, luminescence, serum-stimulated (AID 1158).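 Also: serum-stimulated A549 lung adenocarcinoma cells; signal is phosphorylated S6 detected by cytoblot immunostaining with HRP secondary.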 The conditions noted are these: A549 phospho-S6 cytoblot, 5 h, higher = more signal.
Assay [8] concerns the target NADPH oxidase 2 (Homo sapiens) (UniProt P04839). Put plainly: NOX2-dependent H2O2 signal modulators, primary screen, NOX inhibitor project, cell-based, HEK293-NOX2, PMA-stimulated, Amplex Red fluorescence (AID 1159). Also: test concentration not given here. The settings on record: 45 min, higher = more signal, called active from +8 up or from −8 down.
Assay [9] deals with NADPH oxidase 4 (Homo sapiens) (UniProt Q9NPH5). Put plainly: NOX4-dependent H2O2 signal modulators, primary screen, NOX inhibitor project, cell-based, HEK293-NOX4, tetracycline-induced, Amplex Red fluorescence (AID 1160). The conditions noted are these: 45 min, higher = more signal, called active from +8 up or from −8 down.
Assay [10] concerns the target NADPH oxidase 5 (Homo sapiens) (UniProt Q96PH1). As to the kind of experiment: NOX5-dependent H2O2 signal modulators, primary screen, NOX inhibitor project, cell-based, HEK293-NOX5, Amplex Red fluorescence (AID 1161). The settings on record: HEK293-NOX5, ionomycin, 45 min, higher = more signal.
Assay [11] in a line: A549 cell viability effects, profiling panel, calcein-AM fluorescence, 48 h, basal (AID 1162). Also: test concentration not given here. The conditions noted are these: higher = more signal.
Assay [12] in a line: adipocyte viability effects, profiling panel, cell-based, 3T3-L1 adipocytes, calcein-AM fluorescence, 48 h, basal (AID 1163). Also: test concentration not given here. The conditions noted are these: 3T3-L1 adipocytes viability, higher = more signal.
A short description of assay [13]: HepG2 cell viability effects, profiling panel, calcein-AM fluorescence, 48 h, basal (AID 1164). Also: test concentration not given here. The conditions noted are these: higher = more signal.
The nature of assay [14]: MM1S cell viability effects, profiling panel, calcein-AM fluorescence, 48 h, basal (AID 1165).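 Also: viability of MM1S multiple myeloma cells under basal unstimulated conditions; test concentration not given here.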 The conditions noted are these: higher = more signal.
Assay [15] is described as follows: basal RPMI8226 viability, no added stimulus, profiling panel, cell-based, calcein-AM fluorescence, 48 h, PK04 Diversity Set (AID 1166).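 Also: cells grown under basal conditions without added stimulus; test concentration not given here.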 The settings on record: RPMI8226 myeloma viability, higher = more signal.
Assay [16] can be described thus: basal HepG2 mitochondrial membrane potential changes, profiling panel, cell-based, JC-1 fluorescence, 24 h, 100 nL compound (AID 1167). Also: test concentration not given here. The conditions noted are these: higher = more signal.
Assay [17] is described as follows: basal 3T3-L1 adipocyte mitochondrial potential changes, profiling panel, cell-based, JC-1 fluorescence, 3T3-L1 adipocytes, 24 h, 100 nL compound (AID 1168). Also: test concentration not given here. The conditions noted are these: JC-1 mitochondrial fluorescence, higher = more signal, called active from +8 up or from −8 down.
Assay [18] is described as follows: basal RPMI8226 mitochondrial membrane potential changes, profiling panel, cell-based, JC-1 fluorescence, 24 h, 100 nL compound (AID 1169). Also: test concentration not given here. The settings on record: RPMI8226 myeloma, JC-1 mitochondrial potential fluorescence, higher = more signal.
The nature of assay [19]: basal MM1S mitochondrial membrane potential changes, profiling panel, cell-based, JC-1 fluorescence, 24 h, 100 nL compound (AID 1170). Also: test concentration not given here. The settings on record: higher = more signal.
Assay [20] can be described thus: A549 lung cancer cell viability effects, profiling panel, resazurin fluorescence, 24 h, PK04 Diversity Set (AID 1171). Also: test concentration not given here. The conditions noted are these: higher = more signal, called active from +8 up or from −8 down.

NADPH oxidase 5 (Homo sapiens), sequence (Q96PH1 whole entry, looked up): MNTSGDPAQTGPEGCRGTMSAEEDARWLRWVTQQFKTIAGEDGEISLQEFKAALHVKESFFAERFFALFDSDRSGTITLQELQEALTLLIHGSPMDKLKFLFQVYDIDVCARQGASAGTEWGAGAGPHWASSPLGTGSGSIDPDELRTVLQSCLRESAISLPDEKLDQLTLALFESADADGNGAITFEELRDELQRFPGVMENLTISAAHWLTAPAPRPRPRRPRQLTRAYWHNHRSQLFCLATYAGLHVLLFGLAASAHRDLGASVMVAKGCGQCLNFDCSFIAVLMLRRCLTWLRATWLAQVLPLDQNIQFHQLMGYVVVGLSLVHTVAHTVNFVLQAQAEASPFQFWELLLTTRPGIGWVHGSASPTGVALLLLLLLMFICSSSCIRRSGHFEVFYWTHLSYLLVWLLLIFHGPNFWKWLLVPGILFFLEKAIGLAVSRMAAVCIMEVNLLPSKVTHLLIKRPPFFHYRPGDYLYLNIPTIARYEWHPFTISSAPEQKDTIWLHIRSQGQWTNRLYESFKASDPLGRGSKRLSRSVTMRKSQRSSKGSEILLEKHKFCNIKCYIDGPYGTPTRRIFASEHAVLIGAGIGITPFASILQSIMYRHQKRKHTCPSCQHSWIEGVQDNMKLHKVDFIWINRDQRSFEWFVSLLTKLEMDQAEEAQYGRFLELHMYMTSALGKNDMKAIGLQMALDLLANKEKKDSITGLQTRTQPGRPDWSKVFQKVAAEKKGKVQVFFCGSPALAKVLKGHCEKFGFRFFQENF
NADPH oxidase 4 (Homo sapiens), sequence (Q9NPH5 whole entry, looked up): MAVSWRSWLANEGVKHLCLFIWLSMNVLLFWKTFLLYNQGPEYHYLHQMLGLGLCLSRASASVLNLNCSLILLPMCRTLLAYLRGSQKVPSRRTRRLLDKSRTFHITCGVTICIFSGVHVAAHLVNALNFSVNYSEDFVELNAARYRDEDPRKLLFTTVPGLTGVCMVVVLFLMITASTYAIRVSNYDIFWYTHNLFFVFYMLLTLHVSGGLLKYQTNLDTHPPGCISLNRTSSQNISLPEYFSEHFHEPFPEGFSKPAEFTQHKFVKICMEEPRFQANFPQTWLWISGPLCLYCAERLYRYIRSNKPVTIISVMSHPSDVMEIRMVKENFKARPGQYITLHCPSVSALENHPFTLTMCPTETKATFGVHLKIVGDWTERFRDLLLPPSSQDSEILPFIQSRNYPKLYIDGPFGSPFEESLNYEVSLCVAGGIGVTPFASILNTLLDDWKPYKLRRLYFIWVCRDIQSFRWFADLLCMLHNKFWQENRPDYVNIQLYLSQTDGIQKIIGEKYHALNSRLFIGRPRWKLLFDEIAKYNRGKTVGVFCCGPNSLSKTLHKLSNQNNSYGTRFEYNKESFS
NADPH oxidase 2 (Homo sapiens), sequence (P04839 whole entry, looked up): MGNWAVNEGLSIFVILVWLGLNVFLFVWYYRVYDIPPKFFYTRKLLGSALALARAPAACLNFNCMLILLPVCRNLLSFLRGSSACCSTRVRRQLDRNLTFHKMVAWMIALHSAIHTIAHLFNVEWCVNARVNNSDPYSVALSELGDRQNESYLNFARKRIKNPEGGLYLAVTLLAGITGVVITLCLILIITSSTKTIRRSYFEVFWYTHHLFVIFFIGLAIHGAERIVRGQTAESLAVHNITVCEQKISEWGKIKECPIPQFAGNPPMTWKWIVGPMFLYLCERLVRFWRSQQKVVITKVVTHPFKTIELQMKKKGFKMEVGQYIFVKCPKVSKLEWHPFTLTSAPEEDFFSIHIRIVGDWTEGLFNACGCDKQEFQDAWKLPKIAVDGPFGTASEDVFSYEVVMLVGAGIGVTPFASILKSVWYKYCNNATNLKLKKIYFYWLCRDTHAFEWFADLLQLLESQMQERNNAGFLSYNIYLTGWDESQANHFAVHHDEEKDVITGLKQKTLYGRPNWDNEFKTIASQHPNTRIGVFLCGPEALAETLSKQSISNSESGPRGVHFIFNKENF

Regarding `CC1CC/C=C\[C@H]2OC34C=CCN(c5ccc(Cl)cc5)C(=O)[C@H]3N(CCCCCCO)C(=O)[C@]4(C)C2C(=O)O1` (stereo not given in full), the z-score in assay [1] was 0.348 (inactive); in [3], -0.108 (inactive); in assay [4], -0.36 (inactive); in assay [5], -0.0544 (inactive); in assay [6], 0.0625 (inactive); in assay [7], -0.11. In addition, the z-score is 1.37 (inactive) in [8]; 0.37 (inactive) in assay [9]; 1.98 in assay [10]; 0.943 in assay [11]; -3.94 in assay [12]; 0.606 in assay [13]. For the same compound, the z-score in assay [14] is 1.88; in [15] it was -0.368; in assay [16] it was 0.232; in assay [17], 0.115 (inactive); in assay [18], 1.03; in assay [19] it was -0.439. In [20], the z-score was 0.523 (inactive). In [2], this compound registered a composite z-score of 0.0999.

As to `O=C(O)[C@H](Cc1ccccc1)n1cc(C2(O)CCCCC2)nn1`, the z-score in [1] was -0.976 (inactive); in [3] it was 0.0438 (inactive); in assay [4] it was -0.879 (inactive); in assay [5] it was -0.472 (inactive); in [6] it was -0.281 (inactive); in assay [7], 0.347. Further, the z-score in assay [8] was 1.01 (inactive); in assay [9], 0.715 (inactive); in assay [10], 0.31; in [11] it was -0.53; in [12] it was -1.54; in assay [13], 0.105. Moreover, the z-score was -0.364 in assay [14]; -0.361 in assay [15]; -1.14 in assay [16]; -0.569 (inactive) in [17]; 0.791 in [18]; -0.417 in assay [19]. Moreover, the z-score in assay [20] is 0.0465 (inactive). In [2], this compound displayed a composite z-score of 0.592.

`C=C1C(=O)C=C2CN(C(=O)c3ccccc3)[C@@](Cc3ccc(OC)cc3)(C(=O)OC)[C@@H]12`: the z-score in assay [1] is -1.79 (inactive); in assay [3], 2.02 (inactive); in [4], 0.368 (inactive); in assay [5], 0.218 (inactive); in assay [6], 1.23 (inactive); in [7], -0.0615. The z-score in assay [8] is 0.427 (inactive); in assay [9] it was 1.1 (inactive); in assay [10], 2.68; in [11], -1.92; in assay [12], -0.033; in assay [13], -1.62. Also, the z-score is -1.73 in assay [14]; -4.68 in [15]; 0.971 in [16]; -1.02 (inactive) in assay [17]; -0.908 in assay [18]; -1.74 in assay [19]. Further, the z-score in [20] is -0.701 (inactive). The compound also came in with a composite z-score in assay [2] of 1.46.

For `C=CCOC(=O)[C@H]1[C@@H]2C(=O)O[C@@H](c3ccccc3)[C@@H](c3ccccc3)N2[C@@H](c2ccc(OCCOC(=O)[C@@H]3C[C@@H]4C(=O)N[C@@H](CCCCNC(C)=O)C(=O)N4[C@@H]3c3cccc(OCCO)c3)cc2)[C@]12C(=O)Nc1ccccc12`, the z-score in assay [1] is -0.637 (inactive); in assay [3] it was 3.6 (inactive); in [4] it was 1.34 (inactive); in [5], 2.28 (inactive); in assay [6], 0.621 (inactive); in assay [7], -0.52. Also, the z-score was 1.83 (inactive) in assay [8]; 1.4 (inactive) in assay [9]; 0.618 in [10]; -0.389 in assay [11]; 0.585 in assay [12]; -0.567 in assay [13]. For the same compound, the z-score in assay [14] is -0.0545; in [15], 0.879; in [16], 1.24; in assay [17], 2.61 (inactive); in assay [18], -0.615; in [19], -0.966. Besides, in assay [20], the z-score is -0.165 (inactive). Moreover, in assay [2], the composite z-score is 0.082.
